# A selection: hits, their analogues and other compounds. The true share with any hit is near 7.2%.
# LASV entry inh: blocks Lassa virus binding to or entry into cells; Lassa virus pseudotype entry inhibition, cell reporter; AID 540256; actives 1.2% (n = 300,000); Potency, µM (highest dose often 37.9 µM), without a hit: at the top dose activity change, negative = inhibition, actives largely listed as inhibitors; calls by dose curve; tested in HEK293 cells; note: nearly all actives have a fitted effect of over 50% in size
# Sm TGR block: blocks Schistosoma mansoni thioredoxin glutathione reductase; Q962Y6; purified TGR, DTNB reduction, TNB absorbance 405 nm; Potency, µM (doses to about 114 µM), for inactives: at the top dose activity change, negative = inhibition, most hits filed as inhibitors; actives 3% (n = 360,000); AID 485364; note: nearly all actives have a fitted effect of over 60% in size
#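 First, TGR (20 nM dispensed) and NADPH were mixed with compound. Second, a 15 min room-temperature incubation followed. Third, further NADPH and then DTNB were added to start the reaction. Finally, TNB absorbance was monitored kinetically.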
# FMDV inh: blocks foot and mouth disease virus. FMDV antiviral cell-based qHTS. Potency, µM (doses to about 57.9 µM), without a hit: top-dose activity change, negative = inhibition, most hits filed as inhibitors. actives 1.2% (n = 410,000). AID 1159524; calls by dose curve; tested in HEK293T cells; note: read-out not given here; nearly all actives have a fitted effect of over 45% in size
# HCV inh: blocks hepatitis C virus; Huh7.5.1 HCVcc-Cre infection, luciferase reporter, 44 h; Potency, µM (top dose mostly 41.8 µM), without a hit: at the highest dose activity change, negative = inhibition, actives largely listed as inhibitors; actives 3.4% (n = 340,000); AID 651820
#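 Seed cells (1,000/well) for 4 h; treat with compound and infect with HCVcc-Cre, moi about 0.5. Incubate 44 h, then detect luciferase activity.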
# MARV entry inh: blocks Marburg virus binding to or entry into cells; AID 540276; Potency, µM (top dose mostly 37.8 µM), without a hit: at the top dose activity change, negative = inhibition, actives largely listed as inhibitors; actives 1.8% (n = 300,000); Marburg virus pseudotyped entry inhibition, cell reporter; calls by dose curve; tested in HEK293 cells
# RE007 growth inh: less growth of the S. pombe RE007 Vpr strain. actives 0.21% (n = 360,000). S. pombe RE007 Vpr strain, BacTiter-Glo ATP luminescence, 24 h. Potency, µM (highest dose often 92.2 µM), for inactives: at the top dose activity change, negative = less growth, hits mostly inhibitors. AID 651644; active = well fitted falling curve with a large enough effect; inconclusive = small, poorly fitted or top-dose-only effect; inactive = no such curve, though single readings can be large or run the other way; note: nearly all actives have a fitted effect of over 50% in size
#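 Fission yeast RE007 carrying one integrated HIV-1 vpr copy, seeded at OD 0.01 in PMG+AL medium with 23 nL pinned compound. Grown 24 h at 30 degrees; viability read by BacTiter-Glo luminescence after 5 min.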
# * hit, by the source's call; u = inconclusive; x = no result given; [ ] = dose if it differs, or a comment. Unless noted, calls come from the whole dose curve; as a rule, active = well fitted curve in the direction sought with a large enough effect; inconclusive = small, poorly fitted or top-dose-only effect, or another doubt; inactive = no such curve, though single readings can be large; an effect the other way counts as inactive or inconclusive. % is set by controls: 0 for no effect and ±100 for the full control effect; potency is the fitted concentration of half-maximal effect.
SMILES,LASV entry inh,Sm TGR block,FMDV inh,HCV inh,MARV entry inh,RE007 growth inh
CC12CCC(=O)N1C(C(=O)Nc1cc(Cl)ccc1N1CCCC1)CS2 (configuration not stated),9%,-16%,-20%,8.9µM*,u,15%
CSc1nc2sc3c(c2c(=O)[nH]1)CC[C@@H](C)C3,x,x,x,x,23%,x
CC(C)(C)c1ccc(C(=O)O/N=C(\N)c2ccccc2)cc1,x,-8%,0.71µM*,u,x,x
O=C1c2ccccc2CCC1CNCCc1ccc(O)cc1 (configuration not stated),x,x,-7%,x,x,x
COc1ccc2c(c1)cc1n2CCN=C1N,2%,2%,x,-14%,10µM*,-13%
CCOC(=O)c1cccc(NC(=O)c2sc3nc[nH]c(=O)c3c2C)c1,18%[46.1 µM],-9%,0%,x,x,x
COc1ccc(NC(=O)CCCn2c(=O)c3cccn3c3cccnc32)cc1Cl,17%[46.1 µM],12%,4%,x,x,x
CC1CCCCN1S(=O)(=O)c1ccc(C(=O)Nc2nnc(-c3ccccc3Cl)o2)cc1 (configuration not stated),u,4%,u,u,13µM*,-9%
COc1ccccc1S(=O)Cc1ccc(C(=O)NC2CCCC2)o1 (configuration not stated),x,-7%,-18%,-1%,x,3%
COc1ccccc1CNC(=O)c1cc(-c2ccccc2)n[nH]1,0%[46.1 µM],6%,7%,x,x,x
COc1ccc(S(=O)(=O)Nc2ccccc2-c2nnn(CC(=O)Nc3ccccc3OC)n2)cc1,u,0%,u,u,u,-11%
Nc1c(S(=O)(=O)O)cc(Nc2ccc(Nc3nc(Cl)nc(Nc4ccc(S(=O)(=O)O)cc4)n3)c(S(=O)(=O)O)c2)c2c1C(=O)c1ccccc1C2=O,u,x,x,x,14µM*,x
O=C1CN(CC(=O)N2CCOCC2)c2ccccc2O1,x,20µM*,x,x,x,x
Cc1cc(C)nc(SCc2ccc(C(=O)N/N=C/c3cccc(O)c3O)cc2)n1,u,-16%,24%,13µM*,7.3µM*,u
O=C(Nn1c(SCc2cccc([N+](=O)[O-])c2)nc2ccccc2c1=O)c1ccccc1,u,-3%,51%,-10%,u,-6%
Cc1ccc[n+](CC(=O)Nc2c(Cl)cc(Cl)cc2Cl)c1,13%,3%,-14%,23%,u,-16%
Cc1ccc(C(=O)Nc2ccc(Br)cc2)cc1S(=O)(=O)NCc1ccccc1,u,-1%,-24%,x,x,x
Cc1cc2oc(=O)cc(CSc3nnc(-c4cccs4)o3)c2cc1C(C)C,u,-13%,u,10µM*,u,2%
C[C@H](CO)N1C[C@H](C)[C@@H](CN(C)Cc2ccccc2)Oc2c(NC(=O)Cc3ccccc3)cccc2C1=O,x,x,10%,u,x,-8%
OCCN1CCN(CCCN2c3ccccc3Sc3ccc(C(F)(F)F)cc32)CC1,7.3µM*,2%,u,u,13µM*,2%
Cc1cn2c(-c3ccc(Cl)cc3)nnc2s1,x,0%,-11%,10µM*,x,-15%
C=CCOC(=O)C1=C(C)OC(N)=C(C#N)[C@H]1c1ccoc1,x,x,x,x,6%,x
COc1cccc2oc3cc(C#Cc4ccccn4)ccc3c(=O)c12,x,7.9µM*,18%,0%,x,7%
CN(C)CCCNCC(=O)c1c(-c2ccccc2)n(C)c2ccccc12,-25%[46.1 µM],50µM*,-11%,-17%,u,-6%
Cc1c(Cl)ccc2c1NC(=O)C21NC(CCC(N)=O)[C@H]2C(=O)N(c3ccc(Cl)cc3)C(=O)[C@H]21 (some centres not stated),-13%,35µM*,u,16%,8%,12%
Cn1c(C=O)c(C#Cc2ccccc2)c2ccccc21,x,-2%,-1%,7.9µM*,x,-13%

# Screens (PubChem BioAssay)
